# Results filed as inconclusive are left out. Where a call stands in place of a potency, no number is given. Calls of active or inactive are those of the source. Unless noted, the call rests on the fitted dose curve.
# Experiments:
# [1] = Validation screen for inhibitors of Lassa infection (AID 463096); further: potency means the concentration at half of the fitted maximal effect
# [2] = Inducers of the Endoplasmic Reticulum Stress Response (ERSR) in human glioma: Validation (AID 504836; active means well fitted curve in the direction sought with a large enough effect)
# Procedure, shortened: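 Stably transfected U87-MG human glioma cells carrying a GRP78-based luminescent sensor were seeded at 1000 cells/well, pin-dosed with compounds and incubated 16 h. Luciferase reagent was then added, and end-point luminescence was read after 10 min at room temperature.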
# [3] = qHTS for Inhibitors of the Functional Ribonucleoprotein Complex (vRNP) of Lassa (LASV) Arenavirus: LASV Primary Screen - GLuc reporter signal (AID 1347082; calls by dose curve; tested in HEK293 reporter line; further: series mostly up to about 57 µM; nearly all actives have a fitted effect of over 60% in size)
# [4] = qHTS for Inhibitors of the Functional Ribonucleoprotein Complex (vRNP) of Lassa (LASV) Arenavirus: Viability assay - alamar blue signal for LASV Primary Screen (AID 1347083; calls by dose curve; tested in HEK293 reporter line; further: series mostly up to about 57 µM; nearly all actives have a fitted effect of over 80% in size)
# [5] = qHTS for Inhibitors of the Functional Ribonucleoprotein Complex (vRNP) of Lymphocytic Choriomeningitis Arenaviruses (LCMV): Viability assay - alamar blue signal for LCMV Primary Screen (AID 1347085; calls by dose curve; tested in HEK293 reporter line; further: series mostly up to about 57 µM; nearly all actives have a fitted effect of over 80% in size)
# [6] = molecular target: Nucleoprotein (Lymphocytic choriomeningitis virus (strain Armstrong)) (UniProt P09992); assay: qHTS for Inhibitors of the Functional Ribonucleoprotein Complex (vRNP) of Lymphocytic Choriomeningitis Arenaviruses (LCMV): LCMV Primary Screen - GLuc reporter signal (AID 1347086); further: series mostly up to about 57 µM; nearly all actives have a fitted effect of over 70% in size
# Sequence of Nucleoprotein (Lymphocytic choriomeningitis virus (strain Armstrong)) (P09992 whole entry, looked up): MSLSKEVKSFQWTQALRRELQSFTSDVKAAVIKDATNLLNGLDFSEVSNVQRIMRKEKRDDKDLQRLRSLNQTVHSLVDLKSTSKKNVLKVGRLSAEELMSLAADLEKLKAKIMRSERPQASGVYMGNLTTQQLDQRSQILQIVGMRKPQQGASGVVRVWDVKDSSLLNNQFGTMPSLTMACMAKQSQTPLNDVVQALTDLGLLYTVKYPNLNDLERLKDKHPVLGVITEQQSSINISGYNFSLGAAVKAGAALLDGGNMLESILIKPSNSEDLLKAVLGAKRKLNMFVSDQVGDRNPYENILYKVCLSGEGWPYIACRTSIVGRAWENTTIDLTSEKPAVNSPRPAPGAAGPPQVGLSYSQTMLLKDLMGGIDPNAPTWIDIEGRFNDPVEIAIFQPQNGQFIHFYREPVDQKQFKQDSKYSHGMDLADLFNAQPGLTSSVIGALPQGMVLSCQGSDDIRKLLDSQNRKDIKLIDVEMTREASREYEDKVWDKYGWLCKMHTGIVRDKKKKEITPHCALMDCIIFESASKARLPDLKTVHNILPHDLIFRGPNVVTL
Compound,Potency [1],outcome [2],Potency [3],Potency [4],Potency [5],Potency [6]
N[C@H]1CONC1=O,inactive,inactive,inactive,inactive,inactive,inactive
C=C(C)C1CC=C(C(=O)O)CC1 (stereo unspecified),inactive,inactive,inactive,inactive,inactive,inactive
CCCC[C@@]1(C2CCCC2)Cc2cc(OCC(=O)O)c(Cl)c(Cl)c2C1=O,inactive,inactive,inactive,inactive,inactive,inactive
CCCCCCCCCCCCCCCCCC(=O)OC(CC(=O)O)C[N+](C)(C)C (stereo unspecified),inactive,inactive,inactive,inactive,inactive,inactive
Oc1cc(O)c2c(c1)O[C@H](c1ccc(O)c(O)c1)[C@@H](O)C2,inactive,inactive,inactive,inactive,inactive,inactive
Cc1ccc(C(=O)O[C@H](C(=O)O)[C@@H](OC(=O)c2ccc(C)cc2)C(=O)O)cc1 (tested in a mixture with another compound),inactive,inactive,inactive,inactive,inactive,inactive
C[C@@H](CN1CCC(Cc2ccccc2)CC1)[C@@H](O)c1ccc(O)cc1,inactive,inactive,inactive,inactive,inactive,inactive
CC(C)NCC(O)COc1ccc(CC(N)=O)cc1 (stereo unspecified),inactive,inactive,inactive,inactive,inactive,inactive
O=C1C2C=CC=CC2=NC(=S)N1CCN1CCC(=C(c2ccc(F)cc2)c2ccc(F)cc2)CC1 (stereo unspecified),inactive,inactive,inactive,inactive,inactive,inactive
C=CCN1CCc2c(cc(O)c(O)c2Cl)C(c2ccccc2)C1 (stereo unspecified),inactive,inactive,inactive,inactive,inactive,inactive
CC(C)(C)c1onc(OCP(=O)(O)O)c1CC(N)C(=O)O (stereo unspecified),inactive,inactive,inactive,inactive,inactive,inactive
O=C(O)CCC(=O)N1CCCC1C(=O)O (stereo unspecified),inactive,inactive,inactive,inactive,inactive,inactive
Nc1ncnc2c1ncn2C1CCCO1 (stereo unspecified),inactive,inactive,inactive,inactive,inactive,inactive
NC1(C(=O)O)CCc2cc(C(=O)O)ccc21 (stereo unspecified),inactive,inactive,inactive,inactive,inactive,inactive
CCCCCCCCCCCCCCCC(=O)NCC(COP(=O)([O-])OCC[N+](C)(C)C)OCC (stereo unspecified),11.2 µM (active),inactive,inactive,inactive,inactive,inactive
CCOC(=O)C12CC1/C(=N/O)c1ccccc1O2 (stereo unspecified),inactive,inactive,inactive,inactive,inactive,inactive

# — PubChem BioAssay (NCATS)
